Read-out in test [1]: Macrophage colony-stimulating factor (MCSF), CSF1 (gene 1435)
Put plainly: BSK_hDFCGF_MCSF: BioMAP Diversity Plus: hDFCGF Assay for Macrophage colony-stimulating factor (MCSF) Biomarker Activity (AID 2283060). Particulars: primary human foreskin fibroblasts; actives raise or lower the signal. The gist of the method: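 Human foreskin primary fibroblasts were treated with test chemical for 24 h, and M-CSF was then measured by ELISA. Data were fitted bidirectionally against DMSO as the negative control and activity baseline.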

A short description of test [2]: BSK_hDFCGF_SRB: Viability Assessment in the BioMAP Diversity Plus: hDFCGF Assay (AID 2283061).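 Also: cells exposed to compound for 24 h before the read.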 Particulars: primary human foreskin fibroblasts. Put shortly:
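Human foreskin primary fibroblasts were treated with compound and assessed 24 h after dosing. Total protein was measured by sulforhodamine B staining (0.1% SRB after 10% TCA fixation, 560 nm read) as a cytotoxicity marker, with bidirectional fitting against DMSO baseline.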

Read-out in test [3]: TIMP metallopeptidase inhibitor 1 (TIMP1), TIMP1 (gene 7076)
Kind of test: BSK_hDFCGF_TIMP1: BioMAP Diversity Plus: hDFCGF Assay for TIMP metallopeptidase inhibitor 1 (TIMP1) Biomarker Activity (AID 2283062). Particulars: primary human foreskin fibroblasts; actives raise or lower the signal. Put shortly:
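Primary human foreskin fibroblasts in the hDFCGF system were dosed with compound for 24 h, then TIMP-1 was measured by ELISA. Activity was fitted bidirectionally relative to DMSO control; parallel SRB staining assessed cytotoxicity.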

Read-out in test [4]: Monokine induced gamma interferon (MIG), CXCL9 (gene 4283)
Put plainly: BSK_hDFCGF_MIG: BioMAP Diversity Plus: hDFCGF Assay for Monokine induced gamma interferon (MIG) Biomarker Activity (AID 2283063). Particulars: primary human foreskin fibroblasts; actives raise or lower the signal. The gist of the method:
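ELISA read-out of MIG from primary human dermal fibroblasts 24 h post-dosing. Gain or loss of signal fitted bidirectionally, DMSO as baseline.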

Read-out in test [5]: Matrix Metallopeptidase 1 (MMP1), MMP1 (gene 4312)
Kind of test: BSK_hDFCGF_MMP1: BioMAP Diversity Plus: hDFCGF Assay for Matrix Metallopeptidase 1 (MMP1) Biomarker Activity (AID 2283064). Particulars: primary human foreskin fibroblasts; actives raise or lower the signal. Put shortly: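 hDFCGF primary fibroblasts (human foreskin); chemical added; 24 h; MMP1 by ELISA; bidirectional fit vs DMSO.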

Read-out in test [6]: Vascular cell adhesion molecule 1 (VCAM1), VCAM1 (gene 7412)
Put plainly: BSK_hDFCGF_VCAM1: BioMAP Diversity Plus: hDFCGF Assay for Vascular cell adhesion molecule 1 (VCAM1) Biomarker Activity (AID 2283065).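 As to AC50: VCAM-1 protein level quantified by ELISA after 24 h chemical exposure.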 Particulars: primary human foreskin fibroblasts; actives raise or lower the signal. The gist of the method:
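Primary human foreskin fibroblasts (hDFCGF system) were dosed with chemical and VCAM-1 was measured by ELISA 24 h later. Bidirectional curve fitting used DMSO as negative control and activity baseline.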

Read-out in test [7]: Plasminogen activator inhibitor-1 (PAI1), SERPINE1 (gene 5054)
Kind of test: BSK_hDFCGF_PAI1: BioMAP Diversity Plus: hDFCGF Assay for Plasminogen activator inhibitor-1 (PAI1) Biomarker Activity (AID 2283066). To be noted: primary human foreskin fibroblasts; actives raise or lower the signal. Put shortly:
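Human foreskin fibroblast primary cells, 24 h chemical exposure; PAI-1 measured by ELISA. Bidirectional fitting relative to DMSO; parallel cultures stained with SRB for total protein to flag overt cytotoxicity.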

Read-out in test [8]: Intercellular Adhesion Molecule 1 (ICAM1), ICAM1 (gene 3383)
Kind of test: BSK_KF3CT_ICAM1: BioMAP Diversity Plus: KF3CT Assay for Intercellular Adhesion Molecule 1 (ICAM1) Biomarker Activity (AID 2283067). To be noted: primary human keratinocytes with fibroblasts; actives raise or lower the signal. Put shortly:
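Human keratinocyte plus foreskin fibroblast primary co-culture was exposed to chemical for 24 h. ICAM-1 was then quantified by ELISA, and the data were fit bidirectionally against DMSO as the negative control and baseline.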

Read-out in test [9]: Interferon-gamma inducible Protein 10 (IP10), CXCL10 (gene 3627)
Kind of test: BSK_KF3CT_IP10: BioMAP Diversity Plus: KF3CT Assay for Interferon-gamma inducible Protein 10 (IP10) Biomarker Activity (AID 2283068). To be noted: primary human keratinocytes with fibroblasts; actives raise or lower the signal. Put shortly:
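KF3CT co-culture (keratinocytes + foreskin fibroblasts), 24 h compound, IP-10 by ELISA; bidirectional fit vs DMSO baseline.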

A short description of test [10]: BSK_KF3CT_SRB: Viability Assessment in the BioMAP Diversity Plus: KF3CT Assay (AID 2283069).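 Also: fitted for both signal gain and loss against DMSO baseline.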 Particulars: primary human keratinocytes with fibroblasts. Put shortly:
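Keratinocytes co-cultured with foreskin fibroblasts (human primary); chemical added, 24 h; fix 10% TCA, stain 0.1% SRB, A560. Bidirectional fit vs DMSO.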

Each structure is given as a SMILES string. “And” between values parts separate entries of the source, which are not always exact repeats. Equal values may be shown once. Where a structure was tested more than once in an assay, its records may differ in their call. The source made the active and inactive calls. The calls were made as follows: active = hit-call score of the fitted dose curve at least 0.9, where 1 is the maximum; inactive = score below 0.9.

For orientation: AC50 means the midpoint of the concentration-response curve, whichever way the signal moves. As for `O=C(O)C(F)(F)C(F)(F)C(=O)O`, the outcome in [1], in [2], in test [3], in [4], in [5] and in test [6] was inactive. Besides, the outcome in test [7], in test [8], in [9] and in test [10] was inactive. The AC50 in test [4] was 14.1 µM (active).
Consider `OCC(F)(F)OC(F)(F)C(F)(F)OC(F)(F)C(F)(F)OC(F)(F)F`, for which the outcome in test [1], in test [2], in test [3], in test [5], in test [6] and in test [7] was inactive. Besides, the AC50 in test [4] is 16 µM (active) and 14.7 µM (active); in test [6], 19.3 µM (active); in [9], 53.8 µM (active) and 53.2 µM (active); in [10], 48.3 µM (active) and 48.1 µM (active).
As to `CC(C)(C)c1ccccc1OP(=O)(Oc1ccccc1)Oc1ccccc1`, the AC50 in [1] was 20 µM (active); in test [2], 25 µM (active); in [3], 20 µM (active); in [6], 20 µM (active). For the same compound, the result in test [4], in [5], in test [7], in test [8] and in [9] was inactive.
Regarding `CC(C)(C)OOC(C)(C)C`, the result in [1], in [2], in test [3], in [4], in test [5] and in test [6] was inactive. Also, the result in test [7], in test [8] and in test [9] was inactive.
`Nc1ccc([N+](=O)[O-])cc1Cl`: the outcome in test [1], in test [2], in test [3], in test [4], in [5] and in [6] was inactive. For the same compound, the result in [7], in [8] and in test [9] was inactive.
With `CN(C)C(=O)Cl`, the outcome in test [1], in [2], in test [3], in test [4], in test [5] and in test [6] was inactive. The result in test [7], in test [8] and in [9] was inactive.
For `[N-]=[N+]=[N-]`, the result in test [1], in [2], in test [3], in test [4], in test [5] and in test [6] was inactive. Besides, the result in test [7], in [8] and in [9] was inactive.
With `N#Cc1c(-c2ccc(Cl)cc2)[nH]c(C(F)(F)F)c1Br`, the AC50 is 0.0566 µM (active) in test [1]; 3.97 µM (active) in [2]; 6.18 µM (active) in [3]; 20 µM (active) in [4]; 2.9 µM (active) in test [6]; 0.39 µM (active) in [7]. In addition, the AC50 in [9] is 8 µM (active). The outcome in test [5] and in [8] was inactive.
Consider `Cc1cccc(N)c1`, for which the outcome in [1], in test [2], in test [3], in test [4], in test [5] and in test [6] was inactive. Moreover, the result in test [7], in test [8] and in test [9] was inactive.
`CCOc1ccc(C(C)(C)COCc2cccc(Oc3ccccc3)c2)cc1`: the AC50 in test [1] is 2.26 µM (active). The result in [2], in test [3], in test [4], in [5], in test [6] and in [7] was inactive. For the same compound, the outcome in test [8] and in test [9] was inactive.
Consider `CCOC(=O)c1ccccc1C(=O)OCC`, for which the outcome in test [1], in test [2], in [3], in [4], in test [5] and in [6] was inactive. Further, the result in test [7], in [8] and in test [9] was inactive.
As to `CCOP(=S)(OCC)SCn1nnc2ccccc2c1=O`, in test [1], the AC50 is 20 µM (active). The outcome in test [2], in test [3], in [4], in test [5], in [6] and in test [7] was inactive. In addition, the outcome in test [8] and in test [9] was inactive.
Regarding `Cc1c([N+](=O)[O-])cc2c(c1[N+](=O)[O-])C(C)(C)CC2(C)C`, in test [1], the AC50 was 3.02 µM (active). In addition, the result in [2], in test [3], in test [4], in test [5], in test [6] and in test [7] was inactive. Moreover, the result in test [8] and in test [9] was inactive.
As to `c1ccc2c(c1)sc1ccccc12`, the result in test [1], in test [2], in test [3], in test [4], in test [5] and in test [6] was inactive. The result in test [7], in test [8] and in test [9] was inactive.
Turning to `OCC(F)(F)OC(F)(F)C(F)(F)OC(F)(F)C(F)(F)OC(F)(F)CO`, the AC50 is 14 µM (active) in test [1]; 5.95 µM (active) in test [2]; 16.8 µM (active) and 23.2 µM (active) in test [4]; 10.5 µM (active) and 8.39 µM (active) in test [5]; 13.4 µM (active) and 8.26 µM (active) in test [6]. Besides, the outcome in [1], in test [2], in [3], in test [7], in test [8] and in test [9] was inactive. Also, in [10], the result was inactive.
Regarding `O=[N+]([O-])c1ccc(Cl)c(Cl)c1`, the outcome in test [1], in [2], in test [3], in test [4], in [5] and in [6] was inactive. Also, the outcome in test [7], in test [8] and in [9] was inactive.
As for `CCOP(=S)(OCC)SCSCC`, the result in test [1], in [2], in test [3], in [4], in [5] and in test [6] was inactive. The outcome in test [7], in test [8] and in test [9] was inactive.
With `c1cc2c3c(cccc3c1)CC2`, the result in [1], in test [2], in [3], in test [4], in test [5] and in test [6] was inactive. The result in test [7], in [8] and in test [9] was inactive.
Regarding `CCCN(CCC)c1c([N+](=O)[O-])cc(C(C)C)cc1[N+](=O)[O-]`, the AC50 was 6.75 µM (active) in test [1]; 13.9 µM (active) in test [2]; 9.44 µM (active) in test [4]; 14.3 µM (active) in test [6]; 20 µM (active) in [7]. Also, the outcome in test [3], in [5], in [8] and in test [9] was inactive.
Take `CCOP(=S)(OCC)SCSc1ccc(Cl)cc1`: the AC50 in test [1] is 14.4 µM (active); in test [6] it was 3.97 µM (active). Moreover, the result in [2], in test [3], in test [4], in test [5], in test [7] and in [8] was inactive. Besides, the outcome in test [9] was inactive.

These data come from PubChem BioAssay (EPA / NIEHS).
